Assay outcomes (PubChem)
Rows were chosen to be rich in hits. Some 3.8% of all compounds tested hit in one or more screens of this group.
HSF1 inh: HSF1 inhibitors in luciferase reporter cells, primary screen, cell-based, NIH3T3, luminescence | NIH3T3-HGL HSE-luciferase, MG132-induced, luminescence 8 h; hits give low values | activity change, negative = inhibition, % at 7.5 µM (by protocol) | 300,000 tested, 0.77% active;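 active means more than half of replicate wells show activity change below -50%, luminescence cut by over half; inconclusive means some wells, but at most half, below -50%; inactive means no replicate well below -50%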;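 further: luciferase reports HSF-1 transcriptional activity via heat shock element; 0% = median of DMSO wells and -100% = zero luminescence signal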
MITF act: activators of MITF-driven TRPM1 promoter reporter, primary screen, cell-based, SK-MEL-5, luciferase, single point; activation, % at 12.5 µM; 300,000 tested, 0.75% active; SK-MEL-5 TRPM1-promoter luciferase, 24 h; % of positive control, neutral wells = 0;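 active means mean activation of at least 80% with every replicate also reaching 80%; inconclusive means mean reaches 80% but some replicate falls short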;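 further: 0% = neutral control wells and 100% = parthenolide positive control wells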
HSF-1 act: HSF-1 activators, primary screen, NIH3T3-HGL cells, MG132 stress, luminescence, single point; NIH3T3-HGL HSF-1 luciferase reporter, 8 h; 100% = twice DMSO control signal; activation, % at 9 µM; 300,000 tested, 1.7% active;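 active means mean replicate activation of at least 50% with a set share of replicates each reaching 50%; inconclusive means only one of those two conditions met; inactive means mean below 50% and too few replicates reaching it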;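 further: 0% = median of the neutral control wells and 100% = twice that signal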
esBAF inh: Bmi1 luciferase reporter increase in mESCs, primary screen, esBAF inhibitor project, mouse ES cells, Bmi1 luciferase knock-in, single point; 24 h; 100% = twice the neutral-well signal; reporter increase, % at 12.5 µM; 350,000 tested, 2% active; in the data active means activation above about 40%; inconclusive means no clear call, values can overlap the other calls;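 further: 0% = median of the plate's neutral control wells and 100% = double that signal; a rise in the Bmi1 reporter signal indicates esBAF inhibition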
Wnt bcat act: Wnt/beta-catenin pathway activators, primary screen, cell-based, plate reader, single point; Wnt/beta-catenin reporter cell assay, activator; 300,000 tested, 1.2% active; activation, % at 9.35 µM; in the data active means activation above about 30%, passing the limit was not always enough; inconclusive means no clear call, values can overlap the other calls;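 further: 0% = neutral control wells and 100% = positive control wells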
esBAF Ring1 qPCR: Ring1 mRNA increase in mouse ESCs, confirmation, esBAF inhibitor project, cell-based, mouse ESC, RT-qPCR, cherry-pick; shares compounds with esBAF inh; 550 tested, under 10 active; fold change at 33 µM; AID 743176, 2013; mouse ESC E14, Ring1 mRNA RT-qPCR fold change;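 active means Ring1 gene expression raised more than 2-fold over untreated cells in both replicates at either tested dose; inconclusive means only one replicate above 2-fold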;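 further: Ring1 transcript normalised to actin housekeeping signal by TaqMan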
esBAF Fgf4 qPCR: Fgf4 mRNA decrease in mouse ESCs, confirmation, esBAF inhibitor project, cell-based, mouse ESC, RT-qPCR, cherry-pick; shares compounds with esBAF inh; 550 tested, 4% active; mouse ESC E14, Fgf4 mRNA qPCR fold change; hits give low values; AID 743177, 2013; Fgf4 expression fold change at 33 µM;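 active means Fgf4 expression under 0.8 fold of control in both repeat measurements at one or both tested doses; inconclusive means under 0.8 fold in just a single repeat measurement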;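 further: Fgf4 transcript normalised to actin in duplex TaqMan qPCR; cells exposed to compound for 24 h before lysis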
Bmi1 derepress: esBAF inhibition via Bmi1 de-repression, confirmation, cell-based, RT-qPCR, mouse ESC, single point, cherry-pick; shares compounds with esBAF inh; mouse ESE14 ES cells, Bmi1 mRNA qPCR fold; hits give high values; 550 tested, under 10 active; fold change at 33 µM;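 active means Bmi1 expression fold change above 6 at either tested concentration, seen in replicate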;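 further: higher fold means more Bmi1 de-repression and stronger esBAF inhibition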
A549 tox SP: A549 cell cytotoxicity, cytotoxicity control, plate reader, single point, cherry-pick; shares compounds with esBAF inh; 550 tested, under 10 active; AID 743188, 2013; cell viability change % (negative = cytotoxic), % at 25 µM, hits read low; call rule not given here
HepG2 cytotox SP: HepG2 cell cytotoxicity, cytotoxicity control, plate reader, single point, cherry-pick; shares compounds with esBAF inh; hits give low values; activity change, negative = inhibition, % at 25 µM; 550 tested, 4% active; in the data active means activity change below about -50%
HEK293 tox SP: HEK293 cell cytotoxicity, cytotoxicity control, plate reader, single point, cherry-pick. shares compounds with esBAF inh. activity change, negative = inhibition, % at 25 µM, hits read low. 550 tested, 3% active; in the data active means activity change below about -38%, passing the limit was not always enough
An asterisk follows results filed as active.

For COC(=O)N1CCCC(c2cc(C(=O)Nc3ccccc3Cl)no2)C1 (configuration not stated) the results were esBAF inh 73.1*, Wnt bcat act -4.5, esBAF Ring1 qPCR 0.935, esBAF Fgf4 qPCR 0.902, Bmi1 derepress 1.36, A549 tox SP -1.5, HepG2 cytotox SP -29.6 and HEK293 tox SP -12.2.
For CC(=O)N(C)c1nc(-c2ccc(Cl)cc2)cs1 the results were HSF1 inh 12.9, MITF act 57.4, HSF-1 act -5.2, esBAF inh 73.9*, esBAF Ring1 qPCR 1.22, esBAF Fgf4 qPCR 0.921, Bmi1 derepress 1.27, A549 tox SP -9.7, HepG2 cytotox SP -7.5 and HEK293 tox SP -3.7.
`CC(C)NC(=O)N1C[C@H]2[C@@H](c3ccccc31)[C@H](CO)N2C(=O)C1CCCC1` gave esBAF inh -3.2.
Screening N#Cc1ccc(C=NN2CCCCCC2)cc1 returned MITF act 53.0, esBAF inh 69.2*, Wnt bcat act 47.6*, esBAF Ring1 qPCR 1.28, esBAF Fgf4 qPCR inconclusive, Bmi1 derepress 1.59, A549 tox SP -8.2, HepG2 cytotox SP -7.1 and HEK293 tox SP -14.3.
Screening CCc1nc(NCc2ccccn2)c2oc3ccccc3c2n1 returned HSF1 inh 0.7, MITF act -9.1, HSF-1 act 1.8 and esBAF inh -20.5.
`CO[C@H]1CN(C)C(=O)c2cc(NC(=O)C3CC3)ccc2OC[C@@H](C)N(Cc2nccs2)C[C@H]1C` gave esBAF inh -2.9.
For COc1ccc(CCNc2oc(-c3ccc(C)cc3)nc2C#N)cc1OC the results were HSF1 inh 2.3, MITF act 24.7, HSF-1 act -2.0, esBAF inh 4.8 and Wnt bcat act -0.1.
`Cc1ccc(Cn2nc(C)c(NC(=O)CCCn3nc([N+](=O)[O-])c(Cl)c3C)c2C)cc1` gave HSF1 inh 13.6, MITF act 11.6, HSF-1 act 36.6 and Wnt bcat act -2.0.
`CCC(=O)N(C)C[C@@H]1Oc2ncc(-c3ccc(C(=O)N(C)C)cc3)cc2C(=O)N([C@H](C)CO)C[C@H]1C` gave esBAF inh 2.2.
Screening CCCC(=O)N1CCN(c2nc3ccc(Br)cc3s2)CC1 returned HSF1 inh 5.5, MITF act 67.4, HSF-1 act 15.3, esBAF inh 66.0*, Wnt bcat act -0.2, esBAF Ring1 qPCR 0.955, esBAF Fgf4 qPCR 0.893, Bmi1 derepress 1.43, A549 tox SP -5.8, HepG2 cytotox SP -13.8 and HEK293 tox SP -34.3.
`CC(=O)c1ccc(NC(=O)c2cc(C)nc3ccccc23)cc1` gave HSF1 inh 0.9, MITF act 54.3, HSF-1 act 11.4, esBAF inh 62.0*, Wnt bcat act 4.8, esBAF Ring1 qPCR 1.35, esBAF Fgf4 qPCR 1.09, Bmi1 derepress 1.52, A549 tox SP 4.3, HepG2 cytotox SP -26.7 and HEK293 tox SP -3.4.
